# Sampled rows, rich in hits. Any-hit rate of the full collection: about 1.3%.
# LAP4-GFP MLPCN = modulators of TOR pathway LAP4-GFP in S. cerevisiae; S. cerevisiae LAP4-GFP multiplex, flow cytometry GFP, 3 h; median GFP as percent of DMSO wells; GFP response vs DMSO, % at 10 µM; 320,000 compounds, 0.34% hits;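 active = GFP response vs DMSO above a set limit, about the screen mean plus 3 SD, cut at about 150% in these data; inconclusive = under 70 cell events counted for the yeast strain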
# Efflux pump mplx = antifungal efflux pump inhibition, Nile Red retention. S. cerevisiae Candida pump triplex. inhibition, % at 10 µM. 330,000 compounds, 0.44% hits;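 active = plate passing quality check with inhibition over a set limit, or well fluorescence over plate mean plus 4 SD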;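 note: Nile Red retained in pooled yeast measured as flow cytometry median fluorescence; 0% = buffer negative control and 100% = Enniatin B positive control; higher means more Nile Red kept so more efflux inhibition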
# CIT2-GFP yeast = alters CIT2-GFP fluorescence in TOR pathway yeast screen; S. cerevisiae CIT2-GFP strain, flow cytometry, 3 h; 100 means same as DMSO wells; 320,000 compounds, 0.065% hits; GFP response vs DMSO, % at 10 µM;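 active = GFP response relative to DMSO above a set limit, near the screen mean plus 3 SD, cut at about 150% in these data; inconclusive = Fewer than 70 cells measured for a yeast strain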;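 note: ratio of well median GFP fluorescence to mean of DMSO wells on the plate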
# AGP1-GFP MLPCN = yeast TOR pathway AGP1-GFP modulation; S. cerevisiae AGP1-GFP multiplex flow cytometry, 3 h; GFP as percent of DMSO wells; GFP response vs DMSO, % at 10 µM; AID 2066; 320,000 compounds, 0.02% hits;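 active = GFP response relative to DMSO above a set limit, near screen average plus 3 SD, cut at about 150% in these data; inconclusive = fewer than 70 cells counted for the yeast strain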;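 note: median GFP channel fluorescence of the gated AGP1 strain per well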
# RPL19A-GFP yeast = alters RPL19A-GFP fluorescence in TOR pathway yeast screen; S. cerevisiae RPL19A-GFP strain, flow cytometry, 3 h; hits give low values; percent response vs DMSO, % at 10 µM; 330,000 compounds, 0.3% hits;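 active = percent response vs DMSO below 50%; inconclusive = fewer than 70 events counted for the yeast strain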;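 note: median channel GFP fluorescence of the barcoded RPL19A-GFP strain; ratio of sample median GFP to plate DMSO average so 100% = DMSO; lower means less RPL19A-GFP as with rapamycin TOR inhibition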
# MEP2 TOR yeast = yeast TOR pathway MEP2-GFP modulation. GFP response vs DMSO, % at 10 µM. S. cerevisiae MEP2-GFP strain, flow cytometry GFP, 3 h; 100% = DMSO control level. AID 2016. 330,000 compounds, 0.51% hits;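 active = GFP response versus DMSO above a set limit, roughly screen mean plus 3 SD, cut at about 180% in these data; inconclusive = fewer than 70 cells counted for a yeast strain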;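 note: median GFP fluorescence of the barcode-gated MEP2-GFP cells per well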
# * marks the source's active call; other numbers are inactive results; ? = inconclusive; · = no result given; [ ] = remark or other dose.
SMILES,LAP4-GFP MLPCN,Efflux pump mplx,CIT2-GFP yeast,AGP1-GFP MLPCN,RPL19A-GFP yeast,MEP2 TOR yeast
CC(/C=C/c1ccco1)=N\NC(=O)COc1ccc(C)c(C)c1,86,0,91,86,94,87
C[C@H](NC(=O)N1CCn2c1nc1ccccc12)C(=O)NCc1ccc(F)cc1,91,0,95,96,96,95
CC(NC(=O)c1ccccc1)c1nc2ccccc2n1Cc1ccc(C#N)cc1 (configuration not stated),99,0,99,102,99,105
CCOC(=O)N1CCc2c(sc(NC(C)=O)c2C(N)=O)C1,109,0,98,101,101,104
C#CCOCCOCCOCCNc1nc(N2CCN(C(=O)CCCCCCCCCCNC(=O)[C@H](CCCCN)n3cc(CCO)nn3)CC2)nc(N2CCN(C(=O)CCCCCCCCCCNC(=O)[C@H](CCCCN)n3cc(CCCC(=O)O)nn3)CC2)n1,134,0,80,84,90,87
Cc1ccc(CNS(=O)(=O)c2ccc(CN3C(=O)c4cccnc4C3=O)cc2)o1,82,0,?,?,27*[may fluoresce violet],127
CCOc1cc2c(cc1/C=C/C(=O)O)OC(C)C2 (configuration not stated),90,0,?,27,51,607*[may fluoresce violet]
Cc1ccc(NC(=O)c2cc(NC(=O)c3ccco3)ccc2N2CCCCC2)cc1,90,0,?,?,27*[may fluoresce violet],371*[may fluoresce violet]
COc1ccc(C2CC(c3ccccc3)=NN2c2ccc(S(N)(=O)=O)cc2)cc1OC (configuration not stated),96,0,98,94,97,100
CC(=O)NC12CC3CC(C1)CC(C(=O)N(C)CC(=O)Nc1cccc(F)c1)(C3)C2,92,0,88,90,89,89
C=CCNC(=O)CN1N=C(c2ccc(C)cc2)CCC1=O,93,0,105,102,101,102
CCOc1c(Br)ccc2c1sc1nc[nH]c(=O)c12,105,0,105,27,·,183*
O=C(CCS(=O)(=O)Cc1ccccc1F)NCCc1ccc(Cl)cc1,·,0,150*,162*,57,518*
N#C/C(=C\Nc1ccccc1SC(F)(F)F)c1nc(-c2ccccc2)cs1,93,0,101,104,103,101
Cc1ccc(CNC(=O)COc2ccc(S(=O)(=O)N3CCCC3)cc2)cc1,92,0,113,102,109,105
CCc1cc(C(=O)Cc2ccccn2)c(O)cc1O,73,0,?,14,63,270*[may fluoresce violet]
CC(C)(C)Nc1nc(Cl)nc(NC2CCCCC2)n1,74,0,?,?,42*[may fluoresce violet],171
CC(C)(C)c1ccc(O)c(/C=N\O)c1,114,0,?,25,63,452*[may fluoresce violet]
O=C(C1CC1)N1CCc2cc(S(=O)(=O)NCC3COc4ccccc4O3)ccc21 (configuration not stated),75,0,?,?,23*[may fluoresce violet],303*[may fluoresce violet]
Cc1cccc(CCNC(=O)C2CCCN(c3cnccn3)C2)c1 (configuration not stated),98,0,112,99,104,109
CCCCc1cc(=O)oc2cc(C)cc(OCC(=O)N3CCC(C(=O)O)CC3)c12,104,0,95,99,97,88
O=S(=O)(c1ccc(NC(=S)NCc2ccc(F)cc2)cc1)N1CCOCC1,99,0,101,90,103,96
CC(=O)Nc1cccc(NC(=O)COc2ccc3c(c2)OCO3)c1,86,0,99,101,101,96
Cc1cc(C)n(-c2ccc(C(=O)N3CCN(S(=O)(=O)c4ccc(C(C)C)cc4)CC3)cc2)n1,77,0,?,20,93,221*[may fluoresce violet]
Cc1cc(NC(=O)CSc2nnc(-c3ccccc3Cl)o2)no1,91,0,91,90,96,95
SMILES,LAP4-GFP MLPCN,Efflux pump mplx,CIT2-GFP yeast,AGP1-GFP MLPCN,RPL19A-GFP yeast,MEP2 TOR yeast
CCOC(=O)Nc1ccc2c(c1)N(C(=O)CCN1CCN3CCCC3C1)c1ccccc1CC2 (configuration not stated),103,0,93,102,101,103
COCCNCC(O)CON=C1c2ccccc2-c2ccccc21 (configuration not stated),95,0,?,22,48*[may fluoresce violet],170
CCc1ccc2nc(N(CCCN(C)C)C(=O)c3ccc(S(=O)(=O)N4CCCc5ccccc54)cc3)sc2c1,96,0,106,104,106,104
CCOC(=O)Cc1c(C)c2c(C)[nH]nc2oc1=O,90,0,?,?,23*[may fluoresce violet],328*[may fluoresce violet]
Cc1ccc(NC(=O)CSc2nc3ccccc3c(=O)n2CC2CCCO2)cc1 (configuration not stated),89,0,104,101,103,94
Cc1cc(C)c(C(=O)COC(=O)c2ccc([N+](=O)[O-])o2)cc1C,225*,0,65,97,99,95
CCc1ccc2c(c1)C1(NN=C(c3ccc(C)cc3)S1)C(=O)N2 (configuration not stated),84,0,?,15,40*[may fluoresce violet],92
Cc1ccc(N2C(=O)c3cccc4c([N+](=O)[O-])ccc(c34)C2=O)c2cccnc12,116,0,92,89,100,104
CC1=C/C(=C/N(C)C)C(=O)O1,130,0,?,?,19*[may fluoresce violet],?
COc1ccc(NC(=S)NCCN2CCOCC2)cc1,116,0,?,?,19*[may fluoresce violet],419*[may fluoresce violet]
Cc1cc(C(=O)NCC(=O)OCC(=O)NCC2CCCO2)ccc1[N+](=O)[O-] (configuration not stated),97,0,102,102,101,101
CCn1c2ccccc2c2cc(/C=N/n3cn[nH]c3=S)ccc21,160*,0,83,91,90,87
CCCCCCCC1CC(=O)C=C(C)C1C(=O)OCC (configuration not stated),110,0,105,104,94,89
COc1cccc(N2CCN(c3ccc4nnc(CCC(=O)Nc5ccccn5)n4n3)CC2)c1,93,0,98,101,98,98
CC(=O)c1ccc(S(=O)(=O)N(C)CC(=O)Nc2ccc(C)cc2)cc1,102,0,98,97,101,100
Cc1cc(C)nc(N/N=C/c2sccc2C)n1,100,0,108,101,100,101
C#CCNC(=O)C1=C[C@H](c2ccc3c(c2)OCO3)[C@@H](CCCO)[C@H](OCC)O1,75,0,?,?,46*[may fluoresce violet],300*[may fluoresce violet]

# Screening data: PubChem BioAssay, NMMLSC
